Assay results as given in PubChem BioAssay (NCI).
Compounds without any hit were thinned out: in the full panel of roughly 79,000, 15% have a hit. Activity calls are given as the source filed them. Rule as the data show it: active = growth inhibition above about 70%; inactive = the rest.

Key:
[1] = NCI Yeast Anticancer Drug Screen. Data for the wt1 strain (AID 149);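 also: 0% = growth of vehicle-treated wt1 cultures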; conditions: S. cerevisiae wt1 strain (SPY 50644) growth inhibition, hits give high values
Outline: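 Yeast wt1 strain exposed to compounds; growth inhibition measured relative to vehicle-treated controls.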

[2] = NCI Yeast Anticancer Drug Screen. Data for the rad50EPP+ strain (AID 151);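 also: 0% = growth of vehicle-treated control cultures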; conditions: S. cerevisiae rad50 mutant strain, hits give high values
Outline: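 Compounds were applied to the rad50EPP+ yeast strain, which bears a defined DNA repair alteration, and growth inhibition was determined relative to vehicle-treated cultures.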

[3] = NCI Yeast Anticancer Drug Screen. Data for the rad50 strain (AID 155);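 also: 0% = growth of vehicle-only cultures of the same strain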; conditions: S. cerevisiae rad50 strain growth inhibition, hits give high values
Outline: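 Yeast carrying a defined DNA repair defect were exposed to test compounds, and growth was compared with vehicle-treated controls to give percent inhibition.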

[4] = NCI Yeast Anticancer Drug Screen. Data for the mec2-1 strain (AID 157); conditions: S. cerevisiae mec2-1 strain, hits give high values
Outline: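 Strain: mec2-1 (DNA repair/cell cycle alteration). Compound exposure, then growth measured; inhibition expressed relative to vehicle.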

[5] = NCI Yeast Anticancer Drug Screen. Data for the rad14 strain (AID 159);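 also: 0% = growth of vehicle-treated control cultures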; conditions: S. cerevisiae rad14 strain growth inhibition, hits give high values
Outline: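 Yeast cells carrying a defined DNA-repair defect were exposed to compounds, and growth inhibition was calculated relative to vehicle-treated control cultures.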

[6] = NCI Yeast Anticancer Drug Screen. Data for the sgs1 mgt1 strain (AID 161);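 also: 0% = growth of cultures given vehicle only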; conditions: S. cerevisiae sgs1 mgt1 strain, hits give high values
Outline: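 Read-out: growth inhibition vs vehicle controls. Cells: mutant yeast strain deficient in DNA damage repair.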

[7] = NCI Yeast Anticancer Drug Screen. Data for the CLN2oe strain (AID 163);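 also: 0% = growth of vehicle-only control cultures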; conditions: S. cerevisiae CLN2oe strain, hits give high values
Outline: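 Growth of a genetically modified yeast strain is measured after compound exposure and compared with cultures given vehicle alone.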

[8] = NCI Yeast Anticancer Drug Screen. Data for the cln2 rad14 strain (AID 165);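 also: 0% = growth equal to vehicle treated cultures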; conditions: S. cerevisiae cln2 rad14 strain, hits give high values
Outline: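 Compounds are applied to the cln2 rad14 yeast strain, and growth is then compared with that of vehicle-treated cultures to give inhibition.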

[9] = NCI Yeast Anticancer Drug Screen. Data for the bub3 strain (AID 167); conditions: S. cerevisiae bub3 mutant strain, hits give high values
Outline: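 Compounds were applied to a genetically altered yeast strain carrying a cell-cycle control defect. Growth inhibition was scored against vehicle-treated controls.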

[10] = NCI Yeast Anticancer Drug Screen. Data for the wt2 strain (AID 169);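 also: 0% = growth of vehicle-treated yeast cultures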; conditions: S. cerevisiae wt2 strain growth inhibition, hits give high values
Outline: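 This strain belongs to a panel of yeast strains with defined genetic alterations in DNA damage repair or cell cycle control. Compounds are applied, and growth inhibition is measured against vehicle-treated cultures.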

[11] = NCI Yeast Anticancer Drug Screen. Data for the mlh1 strain (AID 171);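 also: 0% = growth of vehicle-treated control cultures of the same strain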; conditions: S. cerevisiae mlh1 strain growth inhibition, hits give high values
Outline: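 Growth of the mutant yeast strain after compound exposure, expressed as inhibition relative to vehicle-only controls.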

[12] = NCI Yeast Anticancer Drug Screen. Data for the sgs1 strain (AID 173);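 also: 0% = growth of vehicle-only control cultures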; conditions: S. cerevisiae sgs1 mutant, hits give high values
Outline: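 Growth of a yeast strain bearing a defined genetic alteration is measured after compound treatment. Inhibition is expressed relative to vehicle-only controls.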

[13] = NCI Yeast Anticancer Drug Screen. Data for the mlh1 rad18 strain (AID 175); conditions: S. cerevisiae mlh1 rad18 strain growth inhibition, hits give high values
Outline: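 Read-out is yeast growth inhibition, calculated against vehicle-only controls. The compound was applied to a strain engineered with DNA damage repair alterations.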

[14] = NCI Yeast Anticancer Drug Screen. Data for the rad18 strain (AID 177); conditions: S. cerevisiae rad18 mutant growth inhibition, hits give high values
Outline: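 Growth of the mutant yeast strain after compound exposure, normalised to vehicle-only cultures.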

[15] = NCI Yeast Anticancer Drug Screen. Data for the mgt1 strain (AID 153); conditions: S. cerevisiae mgt1 mutant growth inhibition, hits give high values
Outline: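 Strain: mgt1 yeast, one of a set carrying defined DNA damage repair or cell cycle control alterations. Compound-treated growth compared with vehicle.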

[16] = at 5.0 µM (retest, dose inferred, filed as 0.5)
[17] = at 50.0 µM (retest, dose inferred, filed as 5.0)

Measured: growth inhibition

CN(C)N=Nc1ccc(NC=O)cc1
active: [1]; at 33.0 µM 92% | [1]; at 100.0 µM 99% | [2]; at 33.0 µM 86% | [2]; at 100.0 µM 98% | [3]; at 33.0 µM 97% | [3]; at 50.0 µM 89.7% | [3]; at 100.0 µM 99% | [4]; at 33.0 µM 90% | [4]; at 50.0 µM 91.8% | [4]; at 100.0 µM 99% | [5]; at 33.0 µM 77% | [5]; at 100.0 µM 98% | [7]; at 33.0 µM 98% | [7]; at 100.0 µM 99% | [8]; at 50.0 µM 85.2% | [9]; at 33.0 µM 94% | [9]; at 50.0 µM 78.7% | [9]; at 100.0 µM 99% | [10]; at 33.0 µM 96% | [10]; at 100.0 µM 99% | [11]; at 33.0 µM 91% | [11]; at 100.0 µM 99% | [12]; at 33.0 µM 93% | [12]; at 100.0 µM 99% | [13]; at 50.0 µM 87.4% | [14]; at 33.0 µM 98% | [14]; at 100.0 µM 99%
inactive: [1]; at 1.2 µM -2% | [1]; at 3.7 µM 1% | [1]; at 11.0 µM 9% | [2]; at 1.2 µM 11% | [2]; at 3.7 µM 6% | [2]; at 11.0 µM 8% | [3]; at 1.2 µM 5% | [3]; at 3.7 µM 4% | [3]; [16] 23% | [3]; at 11.0 µM 17% | [3]; [17] 67% | [4]; at 1.2 µM 0% | [4]; at 3.7 µM 13% | [4]; [16] 23% | [4]; at 11.0 µM 20% | [4]; [17] 47% | [5]; at 1.2 µM 6% | [5]; at 3.7 µM 3% | [5]; at 11.0 µM 9% | [6]; [16] -7% | [6]; [17] -44% | [6]; at 50.0 µM 66.2% | [7]; at 1.2 µM 31% | [7]; at 3.7 µM 27% | [7]; at 11.0 µM 49% | [8]; [16] -7% | [8]; [17] -19% | [9]; at 1.2 µM 15% | [9]; at 3.7 µM 18% | [9]; [16] -3% | [9]; at 11.0 µM 27% | [9]; [17] -22% | [10]; at 1.2 µM 18% | [10]; at 3.7 µM 9% | [10]; at 11.0 µM 14% | [11]; at 1.2 µM 2% | [11]; at 3.7 µM -7% | [11]; at 11.0 µM 6% | [12]; at 1.2 µM 2% | [12]; at 3.7 µM -5% | [12]; at 11.0 µM 8% | [13]; [16] 32% | [13]; [17] 65% | [14]; at 1.2 µM 19% | [14]; at 3.7 µM 24% | [14]; at 11.0 µM 35%

O=Cc1ccccc1B(O)O
active: [1]; at 33.0 µM 99% | [1]; at 100.0 µM 99% | [2]; at 3.7 µM 79% | [2]; at 11.0 µM 94% | [2]; at 33.0 µM 97% | [2]; at 100.0 µM 99% | [15]; at 11.0 µM 76% | [15]; at 33.0 µM 99% | [15]; at 100.0 µM 99% | [3]; at 3.7 µM 79% | [3]; at 11.0 µM 96% | [3]; at 33.0 µM 99% | [3]; [17] 95% | [3]; at 50.0 µM 98.8% | [3]; at 100.0 µM 99% | [4]; at 11.0 µM 97% | [4]; at 33.0 µM 99% | [4]; [17] 96% | [4]; at 50.0 µM 99.6% | [4]; at 100.0 µM 100% | [5]; at 11.0 µM 90% | [5]; at 33.0 µM 99% | [5]; at 100.0 µM 99% | [7]; at 11.0 µM 84% | [7]; at 33.0 µM 98% | [7]; at 100.0 µM 99% | [8]; [17] 94% | [8]; at 50.0 µM 96.5% | [9]; at 11.0 µM 81% | [9]; at 33.0 µM 98% | [9]; [17] 95% | [9]; at 50.0 µM 99% | [9]; at 100.0 µM 99% | [10]; at 11.0 µM 77% | [10]; at 33.0 µM 100% | [10]; at 100.0 µM 99% | [11]; at 11.0 µM 86% | [11]; at 33.0 µM 99% | [11]; at 100.0 µM 99% | [12]; at 11.0 µM 96% | [12]; at 33.0 µM 99% | [12]; at 100.0 µM 99% | [13]; [17] 94% | [13]; at 50.0 µM 99.5% | [14]; at 11.0 µM 94% | [14]; at 33.0 µM 98% | [14]; at 100.0 µM 99%
inactive: [1]; at 1.2 µM -3% | [1]; at 3.7 µM -1% | [1]; at 11.0 µM 66% | [2]; at 1.2 µM 43% | [15]; at 1.2 µM 0% | [15]; at 3.7 µM 2% | [3]; at 1.2 µM 31% | [3]; [16] 48% | [4]; at 1.2 µM 2% | [4]; at 3.7 µM 25% | [4]; [16] -25% | [5]; at 1.2 µM 3% | [5]; at 3.7 µM 13% | [7]; at 1.2 µM -4% | [7]; at 3.7 µM 11% | [8]; [16] -52% | [9]; at 1.2 µM -14% | [9]; at 3.7 µM -8% | [9]; [16] -83% | [10]; at 1.2 µM 0% | [10]; at 3.7 µM 1% | [11]; at 1.2 µM 8% | [11]; at 3.7 µM 14% | [12]; at 1.2 µM 18% | [12]; at 3.7 µM 66% | [13]; [16] -48% | [14]; at 1.2 µM 1% | [14]; at 3.7 µM 34%
